# Measured values from PubChem BioAssay (NCI).
# Compounds without any hit were thinned out: in the full panel of roughly 83,000, 20% have a hit.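 Note: values are percent growth. 100 is the growth of untreated cells, values between 100 and 0 indicate rising inhibition; between -100 and 0 indicates cell death.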 A number with no mark means an inactive call. Calls of active or inactive are those of the source. How the source made its calls: active means growth percent below 10; inactive means the rest.
# Tests used:
# Assay in all cases: NCI-60 one-dose screen, 48 h (100 = growth as untreated, 0 = no growth, -100 = all killed)
# Details in all cases: 10 µM unless noted
# [1] = test system: NCI-H23 lung
# [2] = test system: NCI-H226 lung
# [3] = test system: NCI-H322M lung
# [4] = test system: HOP-62 NSCLC
# [5] = test system: NCI-H460 lung
# [6] = test system: HOP-92 NSCLC
# [7] = test system: NCI-H522 lung
# [8] = test system: A549/ATCC NSCLC
# [9] = test system: 786-0 renal
# [10] = test system: COLO 205 colon
# [11] = test system: DU-145 prostate
# [12] = test system: K-562 leukemia
# [13] = test system: MALME-3M melanoma
# [14] = test system: MDA-MB-231 breast
# [15] = test system: RXF 393 renal
# [16] = test system: SF-268 CNS
# [17] = test system: SF-295 CNS
# [18] = test system: SF-539 CNS
# [19] = test system: M14 melanoma
SMILES,growth [1],growth [2],growth [3],growth [4],growth [5],growth [6],growth [7],growth [8],growth [9],growth [10],growth [11],growth [12],growth [13],growth [14],growth [15],growth [16],growth [17],growth [18],growth [19]
O=S(=O)(NCCNc1cc(-c2cn(-c3ccccc3)nc2-c2cccc(O)c2)ccn1)c1ccc(C(F)(F)F)cc1,41.8%,57.8%,75.3%,-60% (active),42.3%,38.4%,55.7%,41.6%,35.8%,-21.4% (active),71.8%,7.03% (active),60.2%,5.29% (active),40.5%,50%,38.6%,60.1%,32.1%
COc1cccc(-c2nn(-c3ccccc3)cc2-c2ccnc(NCCCN)c2)c1,60%,78.7%,78.5%,47.9%,27.9%,32.3%,83.4%,68%,52.1%,26.1%,75.6%,16.8%,70.2%,33.7%,51.5%,64%,44.7%,49.8%,26.1%
COc1cccc(-c2nn(-c3ccccc3)cc2-c2ccnc(NCCCNS(=O)(=O)c3ccc(Br)cc3)c2)c1,52.9%,51.9%,74.4%,81%,44.3%,34.6%,54.4%,47.7%,46.4%,20.8%,72.6%,19.1%,71.9%,42.4%,44.7%,55.2%,37.7%,76.3%,47.4%
O=S(=O)(NCCNc1cc(-c2cn(-c3ccccc3)nc2-c2cccc(O)c2)ccn1)c1ccc(F)cc1,33.6%,45.1%,58.7%,48%,22.9%,35.7%,4.98% (active),26.9%,-9.01% (active),-49.3% (active),55.3%,1.3% (active),14.5%,-9.05% (active),35%,40.4%,10.4%,44.4%,14.2%
COc1ccc(-c2nc(Nc3ccc(-c4nc5ccccc5[nH]4)cc3)nc(N3CCOCC3)n2)cc1,11.3%,17.1%,27%,-27.3% (active),0.132% (active),-6.57% (active),11.9%,11.2%,-60% (active),-43.7% (active),38.5%,-22% (active),-65.7% (active),5.74% (active),-67.5% (active),34.1%,-63.5% (active),0.307% (active),-7.64% (active)
CC/C(=N/NC(N)=O)c1ccccc1,98.6%,97.8%,102%,107%,108%,103%,99.5%,96.4%,98.5%,119%,108%,101%,105%,102%,108%,107%,89.8%,95.1%,106%
COC(=O)[C@]12CC[C@@H](C)[C@H](C)[C@@H]1C1=CC[C@@H]3[C@@]4(C)C=C(O)C(=O)C(C)=C4CC[C@@]3(C)[C@]1(C)CC2,22.1%,22.4%,82.6%,56.4%,46.8%,26.4%,-14.1% (active),39.5%,68%,37.1%,54.4%,19.3%,86.2%,5.7% (active),27.6%,60%,34.7%,32.3%,24.9%
CCN(CC)C(=O)CCCCCn1c2ccccc2c2c3c(c4c5ccccc5[nH]c4c21)C(=O)N(O)C3=O,46.8%,69.9%,81.8%,-26.4% (active),53.1%,78.5%,-66.5% (active),87.2%,78.1%,-7.19% (active),69%,40.8%,102%,42.9%,45.6%,51.6%,62.5%,39.7%,53.9%
C=C1C(=O)O[C@H]2[C@H]1CC/C(Cn1cc(-c3ccc(F)cc3)nn1)=C\CC[C@@]1(C)O[C@@H]21,5.71% (active),-31.3% (active),80.6%,44.4%,77.4%,-67.7% (active),-80.4% (active),60.2%,-71.5% (active),-84.4% (active),-71.3% (active),-20.3% (active),-58.1% (active),-46.2% (active),-68.1% (active),5.29% (active),86.4%,-34.6% (active),-40.3% (active)
COC(=O)[C@]12CC[C@@H](C)[C@H](C)[C@@H]1C1=CC[C@@H]3[C@@]4(C)C(c5ncon5)=C[C@@](C)(CO)C4=CC[C@@]3(C)[C@]1(C)CC2,-26.2% (active),-34.7% (active),21.8%,-8.97% (active),-33.4% (active),-49.9% (active),-77.5% (active),29.5%,-23.8% (active),-46% (active),-71.5% (active),-21.2% (active),-73.6% (active),-49.3% (active),-73.2% (active),-7.68% (active),-46.8% (active),-86.2% (active),-58.5% (active)
O=S(=O)(NCCNc1cc(-c2cn(-c3ccccc3)nc2-c2cccc(O)c2)ccn1)c1ccccc1,57.4%,67.1%,82%,77.7%,49.1%,49.4%,42.3%,45.5%,55.3%,18.3%,76.2%,9.58% (active),76.4%,28%,66.3%,69.7%,43.2%,70%,53.9%
N#Cc1cnc2cc(OC[C@@H](O)CO)c(NC(=O)CC3CSSC3)cc2c1Nc1ccc(OCc2cccc(F)c2)c(Cl)c1,-72.4% (active),-65.3% (active),-84.2% (active),-57.1% (active),-66.9% (active),9.97% (active),-72.6% (active),-61.8% (active),-31.4% (active),-70.5% (active),-85.1% (active),-37.4% (active),-67.6% (active),-60.5% (active),-72.9% (active),-57% (active),-80.5% (active),-79.7% (active),-78.7% (active)
COc1cccc(-c2nn(-c3ccccc3)cc2-c2ccnc(NCCNS(=O)(=O)c3ccc(Cl)cc3)c2)c1,32%,41.8%,63.8%,53.5%,32.9%,7.77% (active),12.4%,27.4%,40.3%,4.94% (active),52.7%,11.7%,50.3%,19.3%,29.8%,45.7%,21.7%,54.1%,28.6%
COc1ccc(/C=C/C(=O)NCCO)cc1,96.6%,97.9%,97.6%,87.7%,103%,105%,82%,79.7%,100%,112%,102%,95.7%,92.3%,105%,106%,94.3%,98.3%,94.9%,106%
CC1(c2ccccc2)OC1C(=O)O (stereo not given),94.1%,104%,97.9%,107%,107%,119%,97.8%,105%,99.7%,115%,108%,111%,88.5%,110%,103%,106%,101%,96.1%,95.2%
